Rows were chosen to be rich in hits. Some 7.3% of all compounds tested hit in one or more screens of this group.
Gal4-VP16 FLuc: counter-screen for ROR gamma inhibitors: Gal4-VP16 reporter; Drosophila S2 Gal4-VP16 UAS-luciferase, luminescence, 20 h; Potency, µM (highest dose often 53.6 µM), for inactives: at the highest dose activity, negative = inhibition, most hits filed as inhibitors; 3.5% of 310,000 active; AID 2546;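 further: Gal4-VP16 expression switched on by copper sulfate through the metallothionein promoter; nearly all actives have a fitted effect of over 50% in size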
RORgamma inh: inhibitors of mouse ROR gamma transcriptional activity; 5.4% of 310,000 active; P51450; Potency, µM (highest dose often 53.6 µM), for the others: top-dose activity change, negative = inhibition, usual class: inhibitors; Drosophila S2 Gal4-RORgamma UAS-luciferase reporter, 20 h; further: nearly all actives have a fitted effect of over 60% in size
Target sequence (P51450 whole entry, looked up, the tested form may be a part): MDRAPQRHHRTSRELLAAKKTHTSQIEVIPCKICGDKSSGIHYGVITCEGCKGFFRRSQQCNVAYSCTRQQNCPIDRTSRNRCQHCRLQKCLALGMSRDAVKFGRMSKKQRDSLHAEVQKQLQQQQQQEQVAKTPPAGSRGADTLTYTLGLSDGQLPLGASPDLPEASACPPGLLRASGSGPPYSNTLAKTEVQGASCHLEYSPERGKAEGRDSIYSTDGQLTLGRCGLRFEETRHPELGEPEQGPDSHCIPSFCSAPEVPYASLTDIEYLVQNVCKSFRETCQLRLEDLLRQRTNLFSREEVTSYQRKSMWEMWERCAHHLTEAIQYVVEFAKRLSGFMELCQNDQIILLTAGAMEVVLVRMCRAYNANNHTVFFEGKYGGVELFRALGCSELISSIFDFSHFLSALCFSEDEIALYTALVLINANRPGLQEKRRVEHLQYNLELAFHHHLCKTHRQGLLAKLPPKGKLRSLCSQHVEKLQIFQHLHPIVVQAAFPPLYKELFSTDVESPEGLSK
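In this cell-based reporter format, copper sulfate (700 uM final) drives Gal4–ROR gamma fusion expression from a metallothionein promoter in Drosophila Schneider cells; compounds preincubated 1 hr, reporter read after 20 hr at ambient temperature.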
Tau FP inhib: tau fibrillization inhibition (FP) | K18 P301L tau heparin fibrillization, Alexa594 FP, 6 h | P10636 | 0.39% of 280,000 active | Potency, µM (titrated, usually from 57.7 µM), inactives show at the highest dose activity, negative = inhibition, hits mostly inhibitors; further: nearly all actives have a fitted effect of over 55% in size
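Recombinant K18 P301L […], labeled with Alexa 594 at 0.24 uM over 15 uM unlabeled; heparin inducer 20 uM final; 37 C, 6 hr; FP endpoint.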
Tau fibril ThT: tau fibrillization inhibition (ThT binding); AID 1460; 2.1% of 270,000 active; Potency, µM (doses to about 57.4 µM), for inactives: at the highest dose activity, negative = inhibition, most hits filed as inhibitors; P10636; recombinant tau K18 P301L, heparin-induced fibrillization, ThT fluorescence; further: nearly all actives have a fitted effect of over 55% in size
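K18 P301L tau (15 uM + 0.24 uM Alexa 594-tagged), heparin 20 uM, NaOAc pH 7, 6 h 37 C; ThT 30 uM, 1 h RT, ex 450/em 510 nm.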
Tau fluor counter: counter-screen for tau fibril formation inhibitors; tau K18 P301L Alexa594 fluorescence, heparin fibrillization; Potency, µM (top dose mostly 57.7 µM), for the others: at the top dose activity change, negative = decrease; 0.93% of 280,000 active; AID 1463; further: nearly all actives have a fitted effect of over 55% in size
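Human tau K18 P301L (15 uM unlabeled, 0.24 uM Alexa 594-labeled) in 100 mM sodium acetate pH 7 with 20 uM heparin, 6 hr at 37 C. ThT 30 uM added, 1 hr ambient; Alexa 594 FP and total fluorescence read at 555/632 nm.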
Starred values were filed as active, the others as inactive; ? = inconclusive; . = no result given; [ ] = remark or other dose. The call rests on the fitted dose curve; in most records, active means well fitted curve in the direction sought with a large enough effect; inconclusive means small, poorly fitted or top-dose-only effect, or another doubt; inactive means no such curve, though single readings can be large; an effect the other way counts as inactive or inconclusive. On the % scale 0 is the no-effect control and ±100 the full control effect; potency means the concentration at half of the fitted maximal effect.

SMILES	Gal4-VP16 FLuc	RORgamma inh	Tau FP inhib	Tau fibril ThT	Tau fluor counter
CCc1cccc(CC)c1NC(=O)COC(=O)c1ccccc1-c1nc2ccccc2s1	?	43%	10%	-5%	-4%
COc1ccc(C(=O)/C=C/c2ccc(N(C)C)cc2)c(OC)c1	-6%	-1%	-3%	?	14µM*[quencher]
CCOC(=O)c1ccc(NC(=O)c2nc[nH]c2C(=O)N2CCC(C)CC2)cc1	?	10µM*	-1%	-3%	-25%
COc1ccc(Nc2nc3[nH]c(=O)cc(O)c3s2)cc1	-12%	11%	2%	11%	11%
COc1ccc(NC(=O)c2nc[nH]c2C(=O)N2CCN(C(=O)OC(C)(C)C)CC2)cc1	?	?	-3%	-6%	-10%
CCC(=O)Nc1ccc(-c2csc(NNC(C)=O)n2)cc1	-3%	22%	?	?	-19%
CCOC(=O)C1(CCc2ccccc2)CCN(Cc2ccc(OC)cc2)CC1	-2%	23%	-8%	-10%	-11%
N#C/C(=C\C=C\c1ccccc1[N+](=O)[O-])C(=O)NC1CCCCC1	-16%	?	0%	?	-24%
CCn1nnc2sc3c(c2c1=O)CCC(C)C3 (centres undefined)	-2%	14%	1%	-5%	-7%
COc1ccnc(CSC(N)=Nc2ccc(F)cc2)c1	?	10µM*	?	28µM*	-24%
C/C(=N\NC(=O)c1ccoc1C)c1cccc2ccccc12	-8%	13µM*	.	.	.
CCc1nc(N2CCN(C(=O)CCl)CC2)c2c3c(sc2n1)CC(C)CC3 (centres undefined)	?	16µM*	.	.	.
O=C(/C=C/c1cn(CC(O)CN2CCCCCC2)c2ccccc12)c1ccc(Br)cc1 (centres undefined)	.	.	-12%	22µM*	?
CC(=O)c1cn(CCOc2cc(C)ccc2C)c2ccccc12	4µM*	?	.	.	.
Cc1ccc(/C=N/NC(=O)c2cccnc2)s1	-81%	18µM*	3%	-4%	0%
Cc1cc(C)c(NC(=O)CSc2nc(=O)n(Cc3cccnc3)c3c2CCC3)c(C)c1	.	.	-3%	-2%	8%
Cc1ccc(S(=O)(=O)c2cc3c(=O)n4cccc(C)c4nc3n(Cc3ccncc3)c2=N)cc1	-11%	22%	.	.	.
COc1cc(NC(=S)NCCc2ccccc2)c(OC)cc1NC(=O)CC(C)C	?	10µM*	13%	?	?
NS(=O)(=O)c1ccc(NC(=S)Nc2ccn(Cc3cccc4ccccc34)n2)cc1	?	10µM*	?	14%	-12%
CCCn1c(C)cc(-c2csc(N)n2)c1C	11%	-14%	?	16µM*	?
O=C(/C=C\c1ccccc1OC(=O)c1ccccc1F)c1cc2ccccc2o1	0.32µM*	?	3%	14%	11%
C=CCc1cccc(/C=N/NC(=O)CNc2ccccc2)c1O	?	1.6µM*	?	4%	?
O=[N+]([O-])c1ccc(-c2cnc(SC(c3ccccc3)c3ccccc3)[nH]2)cc1	?	?	?	?	4µM*[quencher]
COc1ccc(OC)c(Nc2nc(=O)c3cccnc3s2)c1	3.2µM*	4.5µM*	?	?	-2%
CCC(Sc1nnc2c3ccccc3n(C)c2n1)C(=O)Nc1nnc(C(C)C)s1 (centres undefined)	.	.	-9%	-2%	-8%
SMILES	Gal4-VP16 FLuc	RORgamma inh	Tau FP inhib	Tau fibril ThT	Tau fluor counter
CCc1nnc(N/N=C/c2ccccc2Cl)n1N	?	?	-15%	?	-18%
CC(C)(C)c1ccc(C(=O)Cn2cnnc2C#N)cc1	15%	20%	.	.	.
Cc1ccc2oc(C(=O)NCc3ncc(C)[nH]3)c(C)c2c1	-13%	-44%	.	.	.
COc1ccc(C(=O)NCC(c2cccnc2)N2CCc3ccccc3C2)cc1OC (centres undefined)	.	.	-11%	?	-30%
Cc1cc2n(n1)SC(Nc1cc(Cl)ccc1Cl)N2 (centres undefined)	0.56µM*	0.5µM*	7%	-9%	-6%
S=C(Nc1ccccn1)Nc1ccccc1Cl	-16%	8%	-7%	-4%	-14%

From PubChem BioAssay
